Experimental data as given in PubChem BioAssay (NCATS).
Records with an inconclusive call do not appear. Values without a mark were called inactive. The call rests on the fitted dose curve; tested in HEK293 reporter line.

Assay: qHTS for Inhibitors of the Functional Ribonucleoprotein Complex (vRNP) of Lassa (LASV) Arenavirus: Viability assay - alamar blue signal for LASV Primary Screen (AID 1347083); further: nearly all actives have a fitted effect of over 80% in size
Details: cell viability, alamar blue fluorescence (LASV minigenome counter-screen); series mostly up to 57.5 µM; activity change, negative = reduced viability: at the top concentration
On the % scale 0 is the no-effect control and ±100 the full control effect.

In order of rising “activity change, negative = reduced viability” value:
1. CC(=O)OC[C@]12CCC(C)=C[C@H]1O[C@@H]1[C@H](O)[C@@H](OC(C)=O)[C@@]2(C)[C@]12CO2  -144%
2. COc1cc(C2c3cc4c(c(O)c3CC3COC(=O)C32)OCO4)cc(OC)c1O (stereo not given)  -102%
3. CC12C=CC(=O)C=C1CCC1C2CCC2(C)C(C(=O)CO)CCC12 (stereo not given)  -28.4%
4. COC(=O)c1cc2c([nH]c3ccccc32)c(C)n1  -18.4%
5. COc1ccc(C2Sc3ccccc3N(CCN(C)C)C(=O)C2OC(C)=O)cc1 (stereo not given)  -16.7%
6. COc1cc(OC)c2c(-c3ccccc3)cc(=O)oc2c1  -16.2%
7. O=C1N[C@@H](Cc2c[nH]c3ccccc23)C(=O)N[C@H]1Cc1c[nH]c2ccccc12  -12.5%
8. CC(O)C1C(=O)N2C(C(=O)O)=C(SC3CNC(C(=O)N(C)C)C3)C(C)C12 (stereo not given)  -9.14%
9. COc1c(-c2ccc(O)cc2)oc2cc(O)cc(O)c2c1=O  -6.82%
10. COc1ccc(-c2coc3cc(OC)cc(O)c3c2=O)cc1  -4%
11. OC1O[C@H](c2ccc3c(c2)OCO3)[C@H]2CO[C@H](c3ccc4c(c3)OCO4)[C@@H]12 (stereo not given in full)  -3.57%
12. O=C(O)c1cc(N(Cc2ccccc2O)Cc2ccccc2O)ccc1O  -0.824%
13. Cn1cnc2c(ncn2[C@@H]2O[C@H](CO)[C@@H](O)[C@H]2O)c1=N  2.9%
14. CC[C@@H]1C=C(C)C[C@H](C)C[C@H](OC)[C@H]2O[C@@](O)(C(=O)C(=O)N3CCCC[C@@H]3C(=O)O[C@H](C(C)=C[C@@H]3CC[C@H](Cl)[C@H](OC)C3)[C@H](C)[C@@H](O)CC1=O)[C@H](C)C[C@H]2OC  2.99%
15. CC1(C)C[C@H]2C3=CCC4[C@@]5(C)CC[C@H](O)C(C)(C)C5CC[C@@]4(C)[C@]3(C)[C@@H](O)[C@@H](O)[C@@]2(CO)[C@@H](O)[C@@H]1O (stereo not given in full)  3.02%
16. CCCCCCCCCCCCCC[C@@H](O)[C@@H](O)[C@@H](N)CO  4.01%
17. C[C@@]12CC[C@H]3OC(=O)C=C3C1CC[C@@]13CC(CCC12)[C@](CO)(O[C@H]1O[C@H](CO)[C@@H](O)[C@H](O)[C@H]1O)C3 (stereo not given in full)  4.19%
18. CC(c1c(O)c2ccccc2[nH]c1=O)C1(C)CCC(O)C(C)(C)O1 (stereo not given)  4.85%
19. CO[C@H]1/C=C\O[C@@]2(C)Oc3c(C)c(O)c4c(O)c(c5c(nc6cc(C)ccn65)c4c3C2=O)NC(=O)C(C)=CC=C[C@H](C)[C@H](O)[C@@H](C)[C@@H](O)[C@@H](C)[C@H](OC(C)=O)[C@H]1C  5.23%
20. C[N+](C)(C)C[C@H](O)CC(=O)[O-]  5.73%
21. OC[C@H]1O[C@@H](O[C@H]2[C@@H](O)[C@@](O)(CO)O[C@@H]2CO)[C@H](O)[C@@H](O)[C@@H]1O  6.17%
22. CC(C)=CCC1=C(O)[C@](O)(CC=C(C)C)C(=O)C(C(=O)CC(C)C)=C1O  6.8%
23. CN1CCc2cc3c(cc2C1)OCO3  8.06%
24. Cc1cc2c(c(CO)c1CCO)C(=O)[C@@H](C)[C@@H]2O  10.9%
25. CCc1cc(C(C)=NOCc2ccc(C3CCCCC3)c(C(F)(F)F)c2)ccc1CN1CC(C(=O)O)C1  11%
26. COC(=O)C1=CO[C@@H](OC2OC(CO)C(O)C(O)C2O)[C@@H]2C(CO)=CC[C@H]12 (stereo not given in full)  11.3%
27. CC(C)NC(=O)NCCCCCCS(C)=O (stereo not given)  12.6%
28. COC(=O)CC1[C@@]2(C)C[C@]34OC5(C)OC6(C7CC(=O)OC(c8ccoc8)[C@]7(C)CCC6(O5)[C@]13C)C(OC(C)=O)[C@]4(OC(C)=O)C2OC(C)=O (stereo not given in full)  12.7%
29. C/C=C(/CC[C@@H](C)[C@H]1CC[C@H]2C3=CC[C@H]4[C@H](C)[C@@H](O)CC[C@]4(C)[C@H]3CC[C@]12C)C(C)C  14.1%
30. COc1ccc([C@H]2c3cc(OC)c(OC)cc3C[C@@H](C)[C@@H]2C)cc1OC  15.6%
31. O=C(O)[C@@H]1Cc2c([nH]c3ccccc23)C2CCC(=O)N21 (stereo not given in full)  18.3%
32. CC[C@H]1NC(=O)[C@@H](NC(=O)c2ncccc2O)[C@@H](C)OC(=O)[C@H](c2ccccc2)NC(=O)[C@@H]2CC(=O)CCN2C(=O)[C@H](Cc2ccccc2)N(C)C(=O)[C@@H]2CCCN2C1=O  18.4%

In order of falling “activity change, negative = reduced viability” value:
1. CC/C=C\CCCCCCCCCCOC(C)=O  18% [at 115 µM]
2. CC/C=C\CCOC(=O)CCCCC  10% [at 115 µM]
3. CC/C=C\CCOC(C)OCC (stereo not given)  9.56% [at 115 µM]
4. COC(=O)c1ccccc1OC  2.74% [at 115 µM]
5. CCOC(=O)c1ccccc1  1.69% [at 115 µM]
6. CC1(C)CCC[C@]2(C)[C@H]3CCO[C@]3(C)CC[C@@H]12  -0.0097% [at 115 µM]
7. O=C(OCCc1ccccc1)c1ccccc1  -26.6% [at 115 µM]

Work on `O=C(O)CCC[C@H](O)\C=C/C=C/C=C/[C@H](O)C/C=C\CCCCCO` yielded an activity change, negative = reduced viability of 2.93% [at 0.757 µM].
